Experimental data taken from the supplement of paper PMC12067093, “Discovery and optimisation of a covalent ligand for TRIM25 and its application to targeted protein ubiquitination” (Chemical Science, 2025).
About 21,000 targets were measured; listed, in parts, are those with the largest changes and a random draw of the rest.

Compound: CC1Cc2ccccc2N1C(=O)C1CCCN(C1)C(=O)CCl (mixture of isomers) [TRIM25 ligand 11 (diastereomer mixture)]
Experiment: probe-labelled cysteine peptide fold change vs DMSO (competition) (log2 fold change); higher = less target engagement (more negative = stronger competition)
Conditions: THP-1, incubation time: 4 h
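Also: competitive chemoproteomic profiling in live THP-1 cells with an iodoacetamide desthiobiotin (IA-DTB) probe, comparing probe-labelled peptide intensities in compound-treated cells against DMSO-treated controls.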

UniProt Q9UNF0, sequence (Q9UNF0 whole entry, looked up): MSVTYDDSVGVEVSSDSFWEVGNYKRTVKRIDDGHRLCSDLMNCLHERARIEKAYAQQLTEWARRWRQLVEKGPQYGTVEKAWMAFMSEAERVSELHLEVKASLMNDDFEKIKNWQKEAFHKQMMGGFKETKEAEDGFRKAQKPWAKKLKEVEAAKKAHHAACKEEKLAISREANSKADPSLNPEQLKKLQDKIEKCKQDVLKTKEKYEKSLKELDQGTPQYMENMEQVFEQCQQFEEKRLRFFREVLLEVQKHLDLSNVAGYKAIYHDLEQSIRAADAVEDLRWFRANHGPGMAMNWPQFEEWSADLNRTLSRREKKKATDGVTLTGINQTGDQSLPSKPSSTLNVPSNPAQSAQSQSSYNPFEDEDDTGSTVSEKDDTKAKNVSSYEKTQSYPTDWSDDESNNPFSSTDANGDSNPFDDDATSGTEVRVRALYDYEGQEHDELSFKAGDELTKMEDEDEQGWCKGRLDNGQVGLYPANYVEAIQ
UniProt Q9ULE6, sequence (Q9ULE6 whole entry, looked up): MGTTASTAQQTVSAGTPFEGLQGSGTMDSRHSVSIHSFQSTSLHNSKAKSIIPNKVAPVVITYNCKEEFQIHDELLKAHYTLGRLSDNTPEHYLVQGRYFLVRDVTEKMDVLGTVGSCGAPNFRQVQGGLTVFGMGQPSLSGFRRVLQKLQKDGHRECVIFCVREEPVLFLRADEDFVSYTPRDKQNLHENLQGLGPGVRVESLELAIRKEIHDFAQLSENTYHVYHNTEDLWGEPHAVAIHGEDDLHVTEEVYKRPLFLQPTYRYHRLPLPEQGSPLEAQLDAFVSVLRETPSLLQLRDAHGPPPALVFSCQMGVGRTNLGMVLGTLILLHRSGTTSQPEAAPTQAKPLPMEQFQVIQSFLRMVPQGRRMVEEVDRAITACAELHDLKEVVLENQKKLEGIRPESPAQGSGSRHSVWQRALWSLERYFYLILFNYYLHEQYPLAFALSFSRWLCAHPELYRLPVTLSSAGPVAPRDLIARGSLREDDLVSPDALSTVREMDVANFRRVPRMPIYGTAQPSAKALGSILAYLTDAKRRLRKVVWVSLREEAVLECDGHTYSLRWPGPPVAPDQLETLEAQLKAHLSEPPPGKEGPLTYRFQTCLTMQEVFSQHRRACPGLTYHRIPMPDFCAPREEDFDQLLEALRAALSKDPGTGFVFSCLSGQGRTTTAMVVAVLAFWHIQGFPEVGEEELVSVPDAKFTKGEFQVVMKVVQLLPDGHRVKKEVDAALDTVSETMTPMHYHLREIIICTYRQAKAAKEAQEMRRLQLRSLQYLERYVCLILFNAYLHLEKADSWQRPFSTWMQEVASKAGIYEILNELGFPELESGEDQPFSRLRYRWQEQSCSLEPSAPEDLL
UniProt P12004, sequence (P12004 whole entry, looked up): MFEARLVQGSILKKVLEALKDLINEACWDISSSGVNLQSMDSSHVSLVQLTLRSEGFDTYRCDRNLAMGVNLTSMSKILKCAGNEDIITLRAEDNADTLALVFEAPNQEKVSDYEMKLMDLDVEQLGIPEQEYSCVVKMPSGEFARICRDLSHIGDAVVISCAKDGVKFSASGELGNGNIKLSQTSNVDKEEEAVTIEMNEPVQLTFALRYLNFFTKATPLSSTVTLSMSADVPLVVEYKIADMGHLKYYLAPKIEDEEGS
UniProt P17568, sequence (P17568 whole entry, looked up): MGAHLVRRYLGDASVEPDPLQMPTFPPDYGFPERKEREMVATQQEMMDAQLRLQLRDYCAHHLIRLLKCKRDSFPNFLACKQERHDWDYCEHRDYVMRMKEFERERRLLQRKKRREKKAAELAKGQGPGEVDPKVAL
UniProt Q9BRP1, sequence (Q9BRP1 whole entry, looked up): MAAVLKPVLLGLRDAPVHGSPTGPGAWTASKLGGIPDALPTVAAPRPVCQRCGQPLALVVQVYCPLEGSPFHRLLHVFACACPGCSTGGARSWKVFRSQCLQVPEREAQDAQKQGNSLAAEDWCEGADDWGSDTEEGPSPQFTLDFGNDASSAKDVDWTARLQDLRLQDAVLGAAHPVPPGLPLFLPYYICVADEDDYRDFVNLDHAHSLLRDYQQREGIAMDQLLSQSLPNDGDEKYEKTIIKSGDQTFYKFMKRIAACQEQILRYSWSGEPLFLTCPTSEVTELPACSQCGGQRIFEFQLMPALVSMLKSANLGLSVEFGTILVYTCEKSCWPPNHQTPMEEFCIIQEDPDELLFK
UniProt P32242, sequence (P32242 whole entry): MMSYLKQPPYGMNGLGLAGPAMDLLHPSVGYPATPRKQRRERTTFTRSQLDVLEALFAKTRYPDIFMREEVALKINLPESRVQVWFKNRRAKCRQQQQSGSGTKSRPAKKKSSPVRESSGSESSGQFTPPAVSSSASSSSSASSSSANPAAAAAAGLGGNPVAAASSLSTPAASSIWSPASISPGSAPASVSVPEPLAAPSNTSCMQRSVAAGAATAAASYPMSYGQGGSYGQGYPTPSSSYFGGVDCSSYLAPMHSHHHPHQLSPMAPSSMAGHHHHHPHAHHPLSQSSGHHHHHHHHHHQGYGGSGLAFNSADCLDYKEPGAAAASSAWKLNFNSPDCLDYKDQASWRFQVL
UniProt Q92621, sequence (Q92621 whole entry, looked up): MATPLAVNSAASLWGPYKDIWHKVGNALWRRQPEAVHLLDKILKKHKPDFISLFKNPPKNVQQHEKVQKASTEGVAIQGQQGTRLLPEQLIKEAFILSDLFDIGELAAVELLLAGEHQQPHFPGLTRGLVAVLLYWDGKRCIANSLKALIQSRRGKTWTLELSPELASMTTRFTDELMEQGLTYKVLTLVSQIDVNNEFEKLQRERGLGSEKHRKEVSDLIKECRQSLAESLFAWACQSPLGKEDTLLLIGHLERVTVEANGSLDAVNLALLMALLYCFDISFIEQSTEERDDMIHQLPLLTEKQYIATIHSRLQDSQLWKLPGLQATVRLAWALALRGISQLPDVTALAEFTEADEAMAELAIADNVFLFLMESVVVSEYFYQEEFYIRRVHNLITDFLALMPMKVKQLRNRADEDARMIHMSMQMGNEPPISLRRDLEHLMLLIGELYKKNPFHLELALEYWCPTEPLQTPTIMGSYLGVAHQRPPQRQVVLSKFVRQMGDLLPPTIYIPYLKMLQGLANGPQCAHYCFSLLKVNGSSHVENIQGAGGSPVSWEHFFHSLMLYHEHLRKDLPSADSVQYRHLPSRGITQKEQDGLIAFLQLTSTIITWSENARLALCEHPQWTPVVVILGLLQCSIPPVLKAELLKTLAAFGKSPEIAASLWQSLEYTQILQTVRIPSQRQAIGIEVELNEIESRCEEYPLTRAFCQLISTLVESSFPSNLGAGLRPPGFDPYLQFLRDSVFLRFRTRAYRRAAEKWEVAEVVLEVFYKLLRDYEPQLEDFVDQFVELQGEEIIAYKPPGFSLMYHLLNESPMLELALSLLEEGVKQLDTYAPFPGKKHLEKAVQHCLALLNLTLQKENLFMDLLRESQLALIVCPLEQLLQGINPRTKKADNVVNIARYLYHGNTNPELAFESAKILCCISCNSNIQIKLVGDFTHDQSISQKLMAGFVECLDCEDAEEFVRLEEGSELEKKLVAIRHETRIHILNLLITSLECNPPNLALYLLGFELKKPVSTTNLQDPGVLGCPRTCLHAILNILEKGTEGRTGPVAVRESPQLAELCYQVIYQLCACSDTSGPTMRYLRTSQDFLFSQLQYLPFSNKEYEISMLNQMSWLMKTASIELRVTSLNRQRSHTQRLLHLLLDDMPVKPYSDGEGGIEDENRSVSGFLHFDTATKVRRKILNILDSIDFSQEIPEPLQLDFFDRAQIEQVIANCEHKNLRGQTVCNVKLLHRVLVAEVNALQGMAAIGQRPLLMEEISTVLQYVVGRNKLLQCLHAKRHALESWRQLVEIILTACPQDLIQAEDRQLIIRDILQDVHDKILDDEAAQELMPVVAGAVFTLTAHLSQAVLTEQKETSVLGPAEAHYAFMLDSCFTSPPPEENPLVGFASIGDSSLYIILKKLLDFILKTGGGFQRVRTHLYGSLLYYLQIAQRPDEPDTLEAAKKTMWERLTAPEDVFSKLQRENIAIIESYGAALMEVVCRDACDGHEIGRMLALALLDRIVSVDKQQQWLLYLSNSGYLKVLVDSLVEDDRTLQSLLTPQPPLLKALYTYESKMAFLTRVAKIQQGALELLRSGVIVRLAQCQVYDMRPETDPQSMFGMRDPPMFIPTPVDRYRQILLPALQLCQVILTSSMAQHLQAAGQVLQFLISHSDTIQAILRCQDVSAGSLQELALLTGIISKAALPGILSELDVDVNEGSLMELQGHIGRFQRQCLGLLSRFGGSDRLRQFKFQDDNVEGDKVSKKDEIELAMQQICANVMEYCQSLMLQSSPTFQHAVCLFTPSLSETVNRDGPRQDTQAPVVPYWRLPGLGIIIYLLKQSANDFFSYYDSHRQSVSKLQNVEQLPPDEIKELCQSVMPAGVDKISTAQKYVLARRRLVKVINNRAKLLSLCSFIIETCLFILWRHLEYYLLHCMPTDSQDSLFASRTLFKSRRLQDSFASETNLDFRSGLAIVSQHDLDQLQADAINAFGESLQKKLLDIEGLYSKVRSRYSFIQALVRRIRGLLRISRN
UniProt Q15818, sequence (Q15818 whole entry): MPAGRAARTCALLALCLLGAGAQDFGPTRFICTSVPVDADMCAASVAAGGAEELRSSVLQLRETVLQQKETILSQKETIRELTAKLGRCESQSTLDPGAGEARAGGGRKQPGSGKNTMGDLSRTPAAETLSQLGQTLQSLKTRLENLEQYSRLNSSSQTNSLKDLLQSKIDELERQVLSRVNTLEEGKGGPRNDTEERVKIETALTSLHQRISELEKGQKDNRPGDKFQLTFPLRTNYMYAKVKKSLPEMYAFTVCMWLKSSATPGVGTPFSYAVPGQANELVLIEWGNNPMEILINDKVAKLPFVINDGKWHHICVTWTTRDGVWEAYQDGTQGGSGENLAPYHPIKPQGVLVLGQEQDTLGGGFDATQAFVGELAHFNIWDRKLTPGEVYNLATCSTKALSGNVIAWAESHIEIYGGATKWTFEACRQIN

Row | Target | probe-labelled cysteine peptide fold change (10 µM) | probe-labelled cysteine peptide fold change (50 µM)
1 | NDUFB7_P17568_90_HDWDYCEHR (UniProt P17568) | 0.161 | 0.191
2 | NUDT14_O95848_12_CAASPYLRPLTLHYR (UniProt O95848) | -0.125 | 0.0208
3 | PARP1_P09874_908_SANYCHTSQGDPIGLILLGEVALGNMYELK (UniProt P09874) | -0.146 | -0.761
4 | OS9_Q13438_181_CDLNGRPR (UniProt Q13438) | 0.0235 | 0.139
5 | NOB1_Q9ULX3_147_GHSACEPENLEFSSFMFWR (UniProt Q9ULX3) | -0.0264 | -0.119
6 | PARK7_Q99497_46_VTVAGLAGKDPVQCSR (UniProt Q99497) | -0.13 | -0.213
7 | PADI2_Q9Y2J8_629_GLLEPLGLECTFIDDISAYHK (UniProt Q9Y2J8) | 0.0551 | 0.0618
8 | PCBP3_P57721_141_LVVPASQCGSLIGK (UniProt P57721) | -0.0567 | -0.121
9 | PAK3_O75914_424_LTDFGFCAQITPEQSKR (UniProt O75914) | -0.27 | -0.161
10 | P4HB_P07237_53+56_YLLVEFYAPWCGHCK (UniProt P07237) | -0.316 | -0.77
11 | PCBP1_Q15365_293_GYWASLDASTQTTHELTIPNNLIGCIIGR (UniProt Q15365) | -0.0964 | -0.174
12 | NEMF_O60524_575_YLTPGDIYVHADLHGATSCVIK (UniProt O60524) | 0.0554 | 0.13
13 | NUP205_Q92621_1032_TCLHAILNILEK (UniProt Q92621) | 0.00038 | -0.0819
14 | NSUN5_Q96P11_278+279_AGVSCCELAEEDFLAVSPSDPR (UniProt Q96P11) | 0.234 | -0.117
15 | P4HB_P07237_312_ILEFFGLKKEECPAVR (UniProt P07237) | -0.567 | -0.501
16 | PARP4_Q9UKK3_1099_LLVYGFIPHCTQATLCALIQEK (UniProt Q9UKK3) | 0.224 | -0.243
17 | PA2G4_Q9UQ80_296_MGVVECAKHELLQPFNVLYEK (UniProt Q9UQ80) | -0.781 | -0.434
18 | PACSIN2_Q9UNF0_465_MEDEDEQGWCK (UniProt Q9UNF0) | 0.118 | 0.00577
19 | PAFAH1B1_P43034_281_EHEHVVECISWAPESSYSSISEATGSETK (UniProt P43034) | -0.156 | 0.158
20 | PDCD2L_Q9BRP1_191_LQDAVLGAAHPVPPGLPLFLPYYICVADEDDYRDFVNLDHAHSLLR (UniProt Q9BRP1) | -0.928 | 0.29
21 | NKRF_O15226_386_VFLQDHCLAEGYGTKK (UniProt O15226) | -0.274 | -0.153
22 | NLRX1_Q86UT6_713_CTVVAAVLGSGR (UniProt Q86UT6) | -0.136 | 0.223
23 | NUP133_Q8WUM0_457_IVFNAQGDSVLGAGACGGVPIIFSR (UniProt Q8WUM0) | -0.146 | -0.142
24 | NUP133_Q8WUM0_700+702_EVSQVDTICECLLEHEEQVLR (UniProt Q8WUM0) | 0.507 | 0.631
25 | PDCD4_Q53EL6_288_GTVDCVQAR (UniProt Q53EL6) | 0.164 | 0.233
26 | NDC1_Q9BTX1_9_ATAVSRPCAGR (UniProt Q9BTX1) | 0.00914 | -0.136
27 | NOP2_P46087_393_ILDMCCAPGGK (UniProt P46087) | -0.0381 | -0.0998

Row | Target | probe-labelled cysteine peptide fold change (10 µM) | probe-labelled cysteine peptide fold change (50 µM)
28 | OPLAH_O14841_408_LLPASFPCIFGPGENQPLSPEASR (UniProt O14841) | -0.283 | -0.252
29 | NDRG1_Q92597_289_MADCGGLPQISQPAK (UniProt Q92597) | -0.006 | -0.0335
30 | NFRKB_Q6P4R8_17_MDSLDHMLTDPLELGPCGDGHGTR (UniProt Q6P4R8) | -0.196 | -1.37
31 | NFIX_Q14938_6_MYSPYCLTQDEFHPFIEALLPHVR (UniProt Q14938) | 0.072 | -0.567
32 | NUP93_Q8N1F7_328_CGDLLAASQVVNR (UniProt Q8N1F7) | 0.0268 | 0.221
33 | NSD2_O96028_1102_KGEFVNEYVGELIDEEECMAR (UniProt O96028) | -0.163 | -0.0932
34 | OSBPL9_Q96SU4_577_SILTVPWVELGGECNINCSK (UniProt Q96SU4) | 0.311 | 0.198
35 | OSGEP_Q9NPF4_160_IFGETIDIAVGNCLDR (UniProt Q9NPF4) | 0.0104 | -0.0314
36 | ORC5_O43913_10_PHLENVVLCR (UniProt O43913) | -0.0683 | -0.0422
37 | PAICS_P22234_266_SESQCR (UniProt P22234) | 1.85 | 1.12
38 | NVL_O15381_803_EASICALR (UniProt O15381) | 0.0326 | 0.175
39 | PAFAH1B2_P68402_206_ICKPLHELIMQLLEETPEEK (UniProt P68402) | -0.486 | -0.692
40 | NECAP2_Q9NVZ3_11_MEESGYESVLCVKPDVHVYR (UniProt Q9NVZ3) | -0.174 | -0.048
41 | OAT_P04181_150_VLPMNTGVEAGETACK (UniProt P04181) | 0.0276 | 0.0487
42 | PASK_Q96RG2_759+761_ELFFSDQTDQTSSNCSCATSELR (UniProt Q96RG2) | 0.0516 | 0.0688
43 | PDF_Q9HBH1_222_IIQHEMDHLQGCLFIDK (UniProt Q9HBH1) | -0.0352 | 0.0675
44 | OPLAH_O14841_1053_DIPLNQGCLAPVR (UniProt O14841) | -0.146 | 0.136
45 | NOL10_Q9BSC4_147_DFSYHYPSCDLYFVGASSEVYR (UniProt Q9BSC4) | -0.459 | -0.299
46 | NDUFV2_P19404_135+140_YHIQVCTTTPCMLR (UniProt P19404) | 0.0444 | -0.234
47 | NCDN_Q9UBB6-2_5_ASDCEPALNQAEGR (UniProt Q9UBB6) | 0.0744 | -0.297
48 | NEMF_O60524_663_VDESCVWR (UniProt O60524) | 0.233 | 0.569
49 | NLRX1_Q86UT6_259_LAGTGLCSDPEEPQEPAAIIVNLLR (UniProt Q86UT6) | 0.274 | -0.746
50 | OCIAD2_Q56VL3_106_VSYIGVCQSK (UniProt Q56VL3) | -0.0503 | 0.116
51 | PCNA_P12004_135_LMDLDVEQLGIPEQEYSCVVK (UniProt P12004) | -0.113 | 0.0916
52 | NUP107_P57740_749_EHLCIR (UniProt P57740) | 0.128 | 0.0884
53 | NOL9_Q5SY16_219_WSMQNFSPQCSIVLLEHLK (UniProt Q5SY16) | 0.0873 | 0.0078
54 | NDUFAF4_Q9P032_87_AAETCQEPK (UniProt Q9P032) | -0.0492 | -0.243

Row | Target | probe-labelled cysteine peptide fold change (10 µM) | probe-labelled cysteine peptide fold change (50 µM)
55 | NUP188_Q5SRE5_161_VEYADCVDK (UniProt Q5SRE5) | 0.394 | 0.321
56 | NIT1_Q86X76_251+259_AIETQCYVVAAAQCGR (UniProt Q86X76) | 0.553 | 0.575
57 | NPTX1_Q15818_89_CESQSTLDPGAGEAR (UniProt Q15818) | -0.269 | 0.111
58 | NVL_O15381_460_LPQAFDFCHLAHLTPGFVGADLMALCR (UniProt O15381) | -0.219 | -0.00784
59 | PDS5A_Q29RF7_686_VLSFTHPTSFHSAETYESLLQCLR (UniProt Q29RF7) | -0.152 | -0.172
60 | OSBPL1A_Q9BXW6_340_EDWLEAIEEHSAYSTHYCSQDQLTDEEEEDTVSAADLKK (UniProt Q9BXW6) | 0.199 | -0.153
61 | NEK1_Q96PY6_276_FLSPQLIAEEFCLK (UniProt Q96PY6) | 0.0381 | 0.161
62 | PCDH17_O14917_335_DLGPNPIPAHCK (UniProt O14917) | 0.6 | 0.546
63 | ORC3_Q9UBD5_158_LISQLMDCCVDIK (UniProt Q9UBD5) | -0.0854 | -0.134
64 | PALD1_Q9ULE6_631_IPMPDFCAPREEDFDQLLEALR (UniProt Q9ULE6) | 0.052 | 0.057
65 | PDPR_Q8NCN5_357_LVNCPETFTPDMR (UniProt Q8NCN5) | -0.0721 | 0.18
66 | NPM1_P06748_21_MEDSMDMDMSPLRPQNYLFGCELK (UniProt P06748) | -0.279 | -0.642
67 | PDHB_P11177_161_GPNGASAGVAAQHSQCFAAWYGHCPGLK (UniProt P11177) | 0.0327 | 0.0759
68 | OSBPL3_Q9H4L5_114_CIDLDTEEHIYHLK (UniProt Q9H4L5) | -0.0859 | 0.0383
69 | NLN_Q9BYT8_451_YNHAACFGLQPGCLLPDGSR (UniProt Q9BYT8) | 0.193 | 0.181
70 | NT5DC1_Q5TFE4_139_YYFYDNYFDLPGALLCAR (UniProt Q5TFE4) | 0.416 | 0.718
71 | PARP14_Q460N5_1274_ECSQQAQQR (UniProt Q460N5) | 0.0962 | -0.0412
72 | PDS5B_Q9NTI5_732_YAIHCIHAIFSSK (UniProt Q9NTI5) | -0.00231 | 0.0228
73 | NUP43_Q8NFH3_222_VPLHCVDRHPNQQHVVATGGQDGMLSIWDVR (UniProt Q8NFH3) | 0.271 | 0.0847
74 | NFX1_Q12986_295_STCDSENLAVINK (UniProt Q12986) | 0.0624 | -0.0282
75 | OTX1_P32242_340_LNFNSPDCLDYK (UniProt P32242) | 0.161 | -0.0204
76 | NOC4L_Q9BVI4_509_KGPEPVPLEFIPAQGLLGRPGELCAQHFTLS (UniProt Q9BVI4) | 0.0196 | -0.199
77 | PABPC4_Q13310-3_488_VGSECPDR (UniProt Q13310) | -0.118 | -0.166
78 | NSUN2_Q08J23_673+678_YEPDSANPDALQCPIVLCGWR (UniProt Q08J23) | 0.0479 | 0.0634
79 | NOL6_Q9H6R4_256_LHPCPPPDFFRPCR (UniProt Q9H6R4) | 0.0181 | 0.0433
80 | NIPBL_Q6KC79_304_GSRPPLILQSQSLPCSSPR (UniProt Q6KC79) | 0.204 | 0.00224
